{"source": "PubChem BioAssay AID720647", "about": "(Broad Institute, 2013)", "note": "The campaign covered roughly 380,000 compounds. About 1,300 (0.34%) were called active. The sample as a whole holds a higher share of actives than the screen did. Values without a mark were called inactive.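 How the source made its calls: active means drop in luminescence signal, shown as inhibition above about 50% in the replicate tests (limit read from the data, passing the limit was not always enough); inconclusive means probably only some replicates passing the limit; inactive means the rest.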", "data": [{"tested_on": "Drosophila bursicon receptor LGR2 (rickets)", "assay": "inhibitors of bursicon-induced LGR2 CRE-luciferase signal, primary screen, cell-based, HEK293, CRE-luciferase reporter, bursicon stimulation (AID 720647);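 further: agonist challenge used bursicon conditioned medium at about half maximal strength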", "settings": "bursicon-stimulated, 4 h, at 9.99 µM, hits give high values", "values": [{"smiles": "CC(=O)NC(c1ccccc1)c1nc(-c2ccccc2C)cs1", "note": "(stereo not drawn)", "inhibition": "-19.2%"}, {"smiles": "CCCC(=O)Nc1ccc2c(c1)C(=O)N(C)C[C@H](OC)[C@H](C)CN(C(=O)c1ccccn1)[C@H](C)CO2", "inhibition": "14%"}, {"smiles": "Cc1ccc(-c2cn3cc(C)ccc3n2)cc1", "inhibition": "102% (active)"}, {"smiles": "O=C(CCCc1ccccc1)NCc1ccccc1", "inhibition": "-36.7%"}, {"smiles": "Cc1nc(NC(=O)c2ccc3c(c2)OCCO3)ccc1Br", "inhibition": "-47%"}, {"smiles": "COc1ccc(-c2cn(CC[C@@H]3CC[C@@H](NC(=O)CCN4CCCCC4)[C@@H](CO)O3)nn2)cc1", "inhibition": "-11.8%"}, {"smiles": "CCCC#Cc1cnc2c(c1)C(=O)N([C@H](C)CO)C[C@H](C)[C@@H](CN(C)S(=O)(=O)c1ccccc1)O2", "inhibition": "-10.8%"}, {"smiles": "CO[C@H](CN(C)C(=O)c1cnccn1)[C@@H](C)CN([C@@H](C)CO)S(=O)(=O)c1ccccc1", "inhibition": "-6.19%"}, {"smiles": "C[C@H]1CN([C@@H](C)CO)S(=O)(=O)c2ccc(C#Cc3cccc(F)c3)cc2O[C@@H]1CN(C)S(=O)(=O)c1cn(C)cn1", "inhibition": "16.7%"}, {"smiles": "COc1cccc(-c2ccc3c(c2)O[C@H](CN(C)C(=O)C2CCOCC2)[C@H](C)CN([C@H](C)CO)S3(=O)=O)c1", "inhibition": "-17.4%"}, {"smiles": "CCOc1ccc(NCCC(=O)c2ccc3c(c2)OCO3)cc1", "inhibition": "-15.9%"}, {"smiles": "COc1ccc(-c2ccccc2[C@H]2[C@@H](CO)N(C(=O)C3CCC3)[C@H]2C#N)cc1", "inhibition": "3.46%"}, {"smiles": "COc1ccc2c3c([nH]c2c1)[C@@H](CO)N(C(=O)Nc1ccc(F)cc1)CC31CN(S(C)(=O)=O)C1", "inhibition": "-10.4%"}, {"smiles": "CCCC(=O)N1CC2(CN(C(=O)NC(C)C)C2)c2c([nH]c3cc(OC)ccc23)[C@@H]1CO", "inhibition": "0.057%"}, {"smiles": "C=CC[n+]1c(-c2ccc(C)cc2)csc1NNC(=O)Nc1ccccc1", "inhibition": "6.29%"}, {"smiles": "Nc1nc2c(Br)ccc(Br)c2cc1C(=O)NCCc1ccccc1", "inhibition": "-7.19%"}, {"smiles": "Clc1ccc(-c2cc(C3CCNCC3)[nH]n2)c(Cl)c1", "inhibition": "2.21%"}, {"smiles": "O=C(C1CCCCC1)N1[C@H](CO)[C@@H](c2ccccc2)C12CN(Cc1cccc(Cl)c1)C2", "inhibition": "1.64%"}, {"smiles": "Cc1ccc(C(=O)O/N=C(\\N)c2ccccn2)cc1Cl", "inhibition": "88.8% (active)"}, {"smiles": "CN(C)CCNC(=O)c1ccc(Cl)c2cc3ccccc3nc12", "inhibition": "86.6% (active)"}, {"smiles": "C[C@H]1CN([C@@H](C)CO)C(=O)c2cccc(NS(=O)(=O)c3ccccc3)c2O[C@@H]1CN(C)S(=O)(=O)c1cn(C)cn1", "inhibition": "6.37%"}, {"smiles": "CC(=O)Nc1cccc(C(=O)OCC(=O)c2ccc3c(c2)OCO3)c1", "inhibition": "63.3% (active)"}, {"smiles": "COc1ccc(S(=O)(=O)N(C)C[C@H]2OCCCC[C@H](C)Oc3ccc(NC(=O)Nc4ccc5c(c4)OCO5)cc3C(=O)N([C@@H](C)CO)C[C@@H]2C)cc1", "inhibition": "21.6%"}, {"smiles": "O=C(O)c1ccc(N/N=C/c2ccc3ncccc3c2)cc1", "inhibition": "88.1% (active)"}, {"smiles": "C[C@@H]1CN([C@H](C)CO)C(=O)Cc2cc(NS(C)(=O)=O)ccc2O[C@@H]1CN(C)C(=O)Nc1ccc2c(c1)OCO2", "inhibition": "-12.8%"}, {"smiles": "O=C(C[C@@H]1CC[C@H](NC(=O)C2CCOCC2)[C@@H](CO)O1)Nc1ccccc1", "inhibition": "-3.27%"}, {"smiles": "Cc1cc(C(=O)COc2ccccc2Cl)c(C)n1C1CC1", "inhibition": "-70%"}, {"smiles": "C[C@H](CO)N1C[C@H](C)[C@H](CN(C)CC2CC2)OCCCC[C@H](C)Oc2ccc(NC(=O)c3ccncc3)cc2C1=O", "inhibition": "-8.96%"}, {"smiles": "COc1cccc2cc(C(N)=O)/c(=N\\NC(=O)c3ccccc3)oc12", "inhibition": "72.2% (active)"}, {"smiles": "CCOC(=O)C1=C(C)c2ccccc2OC1C(=O)OCC", "note": "(stereo not drawn)", "inhibition": "-7.81%"}, {"smiles": "O=C(Cn1cc(/C=N/NC(=O)c2cccc(C(F)(F)F)c2)c2ccccc21)Nc1ccc(F)cc1", "inhibition": "13.4%"}, {"smiles": "COCC(=O)N1[C@H](CNC(=O)c2ccccn2)[C@H](c2ccccc2)[C@@H]1CO", "inhibition": "0.589%"}, {"smiles": "COCC(=O)N1CCCCN2[C@H](CO)[C@H](c3ccc(C#Cc4ccc(OC)cc4)cc3)[C@H]2C1", "inhibition": "-13.1%"}, {"smiles": "COc1ccc(-c2onc3ccc(C(C)=O)cc23)cc1", "inhibition": "-9.6%"}, {"smiles": "COc1ccc(-c2csc(Nc3ccccn3)n2)cc1", "inhibition": "78.5% (active)"}, {"smiles": "C[C@@H]1CN([C@@H](C)CO)C(=O)c2cc(NS(=O)(=O)c3ccccc3)ccc2O[C@H]1CN(C)S(=O)(=O)c1ccc(Cl)cc1", "inhibition": "13.5%"}, {"smiles": "CCS(=O)(=O)N1CC2(CN(Cc3ccccc3)[C@@H](CO)c3c2c2ccc(OC)cc2n3C)C1", "inhibition": "-9.3%"}, {"smiles": "O=C1COc2ccc(C(=O)COC(=O)c3ccccc3Cl)cc2N1", "inhibition": "-31.2%"}, {"smiles": "COc1ccc(S(=O)(=O)N(C)C[C@@H]2OCCCC[C@@H](C)Oc3ccc(N(C)C)cc3C(=O)N([C@@H](C)CO)C[C@@H]2C)cc1", "inhibition": "-3.31%"}, {"smiles": "CC(C)NC(=O)N(C)C[C@@H]1OCCCC[C@@H](C)Oc2ccc(NC(=O)CCCN(C)C)cc2C(=O)N([C@@H](C)CO)C[C@@H]1C", "inhibition": "0.91%"}, {"smiles": "CC(C)NC(=O)Nc1ccc2c(c1)CC(=O)N([C@H](C)CO)C[C@@H](C)[C@@H](CN(C)C(=O)Nc1ccc3c(c1)OCO3)O2", "inhibition": "-3.26%"}, {"smiles": "Cc1noc(C)c1S(=O)(=O)N(C)C[C@@H]1Oc2ccc(NC(=O)Cn3cnnn3)cc2CC(=O)N([C@@H](C)CO)C[C@H]1C", "inhibition": "0.447%"}, {"smiles": "C[C@H](CO)N1C[C@H](C)[C@H](CN(C)Cc2ccncc2)Oc2ccc(NC(=O)C3CCCCC3)cc2CC1=O", "inhibition": "10.2%"}, {"smiles": "Cc1ccc(C(=O)N/C(=C/c2ccc(-c3cccc([N+](=O)[O-])c3)o2)C(=O)NCCCN(C)C)cc1", "inhibition": "77.8% (active)"}, {"smiles": "COc1ccccc1-c1cn(CC[C@@H]2CC[C@H](NC(=O)c3ccccc3F)[C@H](CO)O2)nn1", "inhibition": "0.819%"}, {"smiles": "O=C(O)c1cccc(NC(=S)N/N=C/c2c[nH]c3ccccc23)c1", "inhibition": "75.5% (active)"}, {"smiles": "CC(C)C(=O)NC(NC(=S)NC1CCS(=O)(=O)C1)C(Cl)(Cl)Cl", "note": "(stereo not drawn)", "inhibition": "-0.282%"}, {"smiles": "C[C@H]1CN([C@@H](C)CO)S(=O)(=O)c2ccc(-c3cccc(C#N)c3)cc2O[C@H]1CN(C)CC1CC1", "inhibition": "-1.41%"}, {"smiles": "CCc1nc2cccnc2n1-c1ccc(C(=O)O)cc1", "inhibition": "-11.5%"}, {"smiles": "O=C(COC(=O)c1ccccc1)c1ccc2c(c1)OCCO2", "inhibition": "66.7% (active)"}, {"smiles": "COCC(=O)Nc1ccc2c(c1)OC[C@H](C)N(C(=O)c1cnccn1)C[C@@H](C)[C@@H](OC)CN(C)C2=O", "inhibition": "10.6%"}, {"smiles": "O=C(Nc1ccccc1)N1CCCCN2[C@H](CO)[C@@H](c3ccc(-c4ccccc4F)cc3)[C@H]2C1", "inhibition": "17.4%"}, {"smiles": "CC(C)CC#Cc1ccc([C@H]2[C@H]3CN(C(=O)CN4CCOCC4)CC(=O)N3[C@H]2CO)cc1", "inhibition": "-1.92%"}, {"smiles": "COc1ccc(OC)c(CNC(=O)CCc2nc(-c3cccs3)no2)c1", "inhibition": "2.08%"}, {"smiles": "C[C@@H]1CN([C@@H](C)CO)C(=O)c2cc(NC(=O)Cc3ccccc3)ccc2O[C@H]1CN(C)CC1CC1", "inhibition": "-1.21%"}, {"smiles": "CCc1ccc2oc(-c3ccc(N)cc3)nc2c1", "inhibition": "75.2% (active)"}, {"smiles": "COc1ccc2c3c(n(C)c2c1)[C@H](CO)N(Cc1ccccc1)CC31CN(C(=O)c2ccccc2F)C1", "inhibition": "13.5%"}, {"smiles": "c1c2c(cc3sc(N4CCCCC4)nc13)OCCO2", "inhibition": "85.3% (active)"}, {"smiles": "COc1cccc(CNC(=O)C[C@@H]2CC[C@@H]3[C@H](COc4ccc(NC(C)=O)cc4C(=O)N3C)O2)c1", "inhibition": "18.5%"}, {"smiles": "C/C(=N/OC(=O)c1c(-c2c(F)cccc2Cl)noc1C)c1cnccn1", "inhibition": "32.3%"}, {"smiles": "CO[C@@H]1CN(C)C(=O)c2cc(NS(C)(=O)=O)ccc2OC[C@@H](C)N(C(=O)C2CCC2)C[C@@H]1C", "inhibition": "-11.1%"}, {"smiles": "O=C(C[C@H]1C=C[C@@H](NC(=O)C2CCOCC2)[C@@H](CO)O1)NCC1CCCCC1", "inhibition": "25%"}, {"smiles": "C[C@@H]1CN([C@@H](C)CO)C(=O)CCCn2cc(nn2)CO[C@H]1CN(C)Cc1ccc(C(=O)O)cc1", "inhibition": "6.13%"}, {"smiles": "C[C@H]1CN([C@@H](C)CO)C(=O)c2cc(NC(=O)C3CCCCC3)ccc2O[C@H]1CN(C)C(=O)Nc1ccccc1", "inhibition": "2.55%"}, {"smiles": "Cc1noc(C)c1NC(=O)Nc1ccc2c(c1)C(=O)N([C@@H](C)CO)C[C@@H](C)[C@H](CN(C)C(=O)NC(C)C)O2", "inhibition": "9.15%"}, {"smiles": "Cc1nc(N2[C@H](CO)[C@H](c3ccccc3)[C@H]2CNCC2CCCCC2)sc1C", "inhibition": "-6.28%"}, {"smiles": "Cc1ccnc(N2C(=O)c3ccccc3C2Nc2ccc3c(c2)OCCO3)c1", "note": "(stereo not drawn)", "inhibition": "66.5% (active)"}, {"smiles": "COc1ccc2c3c([nH]c2c1)[C@@H](CO)N(C)CC31CCN(S(=O)(=O)c2ccc(C)cc2)CC1", "inhibition": "0.296%"}, {"smiles": "CC(=O)Nc1ccc(-c2csc(NC(=O)Nc3ccccc3)n2)cc1", "inhibition": "94.1% (active)"}, {"smiles": "O=S1(=O)CCC(NC(=S)SCc2ccccc2Br)C1", "note": "(stereo not drawn)", "inhibition": "69.2% (active)"}, {"smiles": "COc1ccc2c3c(n(C)c2c1)[C@@H](CO)N(CC1CC1)CC31CN(C(=O)Nc2c(C)noc2C)C1", "inhibition": "-9.38%"}, {"smiles": "CC(C)CC#Cc1cnc2c(c1)C(=O)N([C@H](C)CO)C[C@H](C)[C@@H](CN(C)Cc1ccccc1C(=O)O)O2", "inhibition": "9.07%"}, {"smiles": "C[C@H](CO)N1C[C@H](C)[C@H](CN(C)C(=O)Nc2ccc(F)cc2)Oc2ccc(NC(=O)Cc3cn(C)c4ccccc34)cc2CC1=O", "inhibition": "10.8%"}, {"smiles": "CCC(=O)N1CC(=O)N2[C@@H](CO)[C@H](c3ccc(C#CC4CCCC4)cc3)[C@@H]2C1", "inhibition": "-13.8%"}, {"smiles": "CCC(=O)N1CC[C@H]2[C@@H]1c1cc(-c3ccc(C#N)cc3)ccc1N(C)[C@H]2CO", "inhibition": "-10.9%"}, {"smiles": "Cc1noc(C)c1NC(=O)Nc1ccc2c(c1)C(=O)N([C@@H](C)CO)C[C@@H](C)[C@H](CN(C)Cc1ccc(C(F)(F)F)cc1)O2", "inhibition": "-7.29%"}, {"smiles": "N#C[C@@H]1N[C@H](CO)[C@@H]1c1ccc(/C=C/c2ccccc2)cc1", "inhibition": "-52.3%"}, {"smiles": "N#C[C@@H]1[C@@H](c2ccc(C#Cc3cccc(F)c3)cc2)[C@@H](CO)N1C(=O)C1CCC1", "inhibition": "-19.3%"}]}]}
